Laboratory results published in PubChem BioAssay (EPA / NIEHS).
The source made the active and inactive calls. How the source made its calls: active means hit-call score of the fitted dose curve at least 0.9, where 1 is the maximum; inactive means score below 0.9.

How the values were obtained:
[1] = ATG_GRE_CIS: Attagene CIS-FACTORIAL HepG2 Assay for human Glucocorticoid Response Elements (GRE) (AID 2282947); conditions: HepG2 GRE cis-reporter, Attagene multiplex mRNA; actives raise or lower the signal
Procedure, shortened: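 HepG2 cells transiently transfected with multiple cis-promoter reporter units measure endogenous TF activity; 24 h compound exposure. Reporter mRNA quantified by RT-PCR, FAM labelling, HpaI digestion and capillary electrophoresis; bidirectional fit vs DMSO baseline.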

[2] = ATG_ISRE_CIS: Attagene CIS-FACTORIAL HepG2 Assay for human Interferon Regulatory Factor 1 (IRF1) binding to an Interferon-Stimulated Response Element (ISRE) (AID 2282948); conditions: HepG2 ISRE cis-reporter (Attagene), mRNA transcription readout; actives raise or lower the signal
Procedure, shortened: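 Quantitation relies on labelled RT-PCR fragments separated by capillary electrophoresis. Human HepG2 cells bearing cis-promoter reporter constructs were treated 24 h; DMSO served as baseline for bidirectional fitting.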

[3] = ATG_M_32_CIS: Attagene CIS-FACTORIAL HepG2 Assay for M32 Transcription Factor (Internal Marker) (AID 2282949); conditions: HepG2 Attagene cis-factorial M32 reporter, mRNA; actives raise or lower the signal;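 further: background control marker of the multiplexed CIS panel rather than a real target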
Procedure, shortened: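 Following 24 h chemical exposure of HepG2 cells transiently expressing cis-promoter reporter constructs, reporter transcript levels were determined by RT-PCR with fluorescent labelling and capillary electrophoresis, then fitted bidirectionally against DMSO.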

[4] = ATG_M_06_CIS: Attagene CIS-FACTORIAL HepG2 Assay for M06 Transcription Factor (Internal Marker) (AID 2282950); conditions: HepG2 Attagene CIS-FACTORIAL M06 internal marker reporter; actives raise or lower the signal
Procedure, shortened: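 Steps: transfect HepG2 with multiplexed cis-element reporter constructs; dose chemical 24 h; extract RNA with DNase treatment; reverse-transcribe, PCR-amplify, 6-FAM label, HpaI digest; separate fragments by capillary electrophoresis. Activity fitted both directions versus DMSO.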

[5] = biological target: Hypoxia-inducible factor 1-alpha (Homo sapiens) (UniProt Q16665); experiment: ATG_HIF1a_CIS: Attagene CIS-FACTORIAL HepG2 Assay for human Hypoxia Inducible Factor 1 (HIF1A) (AID 2282951); conditions: HepG2 Attagene cis-factorial HIF1a reporter transcription; actives raise or lower the signal
Chain of Hypoxia-inducible factor 1-alpha (Homo sapiens) (Q16665 whole entry, looked up): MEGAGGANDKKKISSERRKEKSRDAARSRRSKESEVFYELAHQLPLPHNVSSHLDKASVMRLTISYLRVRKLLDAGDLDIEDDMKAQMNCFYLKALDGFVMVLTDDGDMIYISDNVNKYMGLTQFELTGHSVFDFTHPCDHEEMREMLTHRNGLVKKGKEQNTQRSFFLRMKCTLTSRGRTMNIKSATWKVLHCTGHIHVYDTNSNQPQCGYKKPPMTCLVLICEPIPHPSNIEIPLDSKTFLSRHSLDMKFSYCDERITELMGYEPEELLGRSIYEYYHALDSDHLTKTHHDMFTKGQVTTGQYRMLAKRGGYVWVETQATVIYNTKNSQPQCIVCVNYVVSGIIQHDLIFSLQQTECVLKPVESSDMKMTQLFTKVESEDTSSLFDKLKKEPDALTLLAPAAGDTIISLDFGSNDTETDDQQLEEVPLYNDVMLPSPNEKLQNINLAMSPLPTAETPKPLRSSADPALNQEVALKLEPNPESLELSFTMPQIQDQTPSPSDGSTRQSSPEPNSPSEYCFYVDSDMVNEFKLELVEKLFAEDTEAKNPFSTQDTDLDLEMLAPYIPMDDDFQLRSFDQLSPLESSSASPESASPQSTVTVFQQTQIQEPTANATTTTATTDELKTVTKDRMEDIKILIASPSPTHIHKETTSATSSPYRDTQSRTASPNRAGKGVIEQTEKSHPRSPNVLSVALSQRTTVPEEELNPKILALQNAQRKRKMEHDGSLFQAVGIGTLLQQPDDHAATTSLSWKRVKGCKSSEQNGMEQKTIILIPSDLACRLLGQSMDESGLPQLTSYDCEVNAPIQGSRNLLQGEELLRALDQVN
Procedure, shortened: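 Endogenous-TF cis reporter readout, human HepG2 cells, 24 h incubation; mRNA detected via RT-PCR and capillary electrophoresis fluorescence; DMSO-normalised bidirectional fitting.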

[6] = biological target: Hepatocyte nuclear factor 6 (Homo sapiens) (UniProt Q9UBC0); experiment: ATG_HNF6_CIS: Attagene CIS-FACTORIAL HepG2 Assay for human Hepatocyte Nuclear Factor 6 (HNF6) (AID 2282952); conditions: HepG2 Attagene cis-factorial HNF6 reporter transcription; actives raise or lower the signal
Chain of Hepatocyte nuclear factor 6 (Homo sapiens) (Q9UBC0 whole entry, looked up, the tested form may be a part): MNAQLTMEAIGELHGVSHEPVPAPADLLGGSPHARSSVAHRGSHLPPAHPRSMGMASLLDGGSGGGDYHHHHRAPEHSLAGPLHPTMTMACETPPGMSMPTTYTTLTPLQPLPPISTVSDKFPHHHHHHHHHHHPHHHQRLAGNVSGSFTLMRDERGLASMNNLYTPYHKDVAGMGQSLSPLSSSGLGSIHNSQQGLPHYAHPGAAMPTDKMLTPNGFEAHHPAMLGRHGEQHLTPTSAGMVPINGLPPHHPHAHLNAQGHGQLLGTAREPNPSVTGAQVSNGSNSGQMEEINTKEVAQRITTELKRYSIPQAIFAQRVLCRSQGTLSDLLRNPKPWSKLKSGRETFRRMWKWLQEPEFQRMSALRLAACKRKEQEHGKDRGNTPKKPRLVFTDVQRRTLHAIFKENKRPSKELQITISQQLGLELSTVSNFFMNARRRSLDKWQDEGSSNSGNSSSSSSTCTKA
Procedure, shortened: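 HepG2 cells transiently transfected with cis-element-driven multiplexed reporter units measuring endogenous transcription factor activity. After 24 h exposure, reporter mRNA quantified by RT-PCR, FAM-labelled fragments and capillary electrophoresis; bidirectional fitting versus DMSO.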

[7] = biological target: Heat shock factor protein 1 (Homo sapiens) (UniProt Q00613); experiment: ATG_HSE_CIS: Attagene CIS-FACTORIAL HepG2 Assay for human Heat Shock Transcription Factor 1 (HSE) (AID 2282953); conditions: HepG2 HSE cis-reporter, Attagene RNA transcription; actives raise or lower the signal
Chain of Heat shock factor protein 1 (Homo sapiens) (Q00613 whole entry, looked up, the tested form may be a part): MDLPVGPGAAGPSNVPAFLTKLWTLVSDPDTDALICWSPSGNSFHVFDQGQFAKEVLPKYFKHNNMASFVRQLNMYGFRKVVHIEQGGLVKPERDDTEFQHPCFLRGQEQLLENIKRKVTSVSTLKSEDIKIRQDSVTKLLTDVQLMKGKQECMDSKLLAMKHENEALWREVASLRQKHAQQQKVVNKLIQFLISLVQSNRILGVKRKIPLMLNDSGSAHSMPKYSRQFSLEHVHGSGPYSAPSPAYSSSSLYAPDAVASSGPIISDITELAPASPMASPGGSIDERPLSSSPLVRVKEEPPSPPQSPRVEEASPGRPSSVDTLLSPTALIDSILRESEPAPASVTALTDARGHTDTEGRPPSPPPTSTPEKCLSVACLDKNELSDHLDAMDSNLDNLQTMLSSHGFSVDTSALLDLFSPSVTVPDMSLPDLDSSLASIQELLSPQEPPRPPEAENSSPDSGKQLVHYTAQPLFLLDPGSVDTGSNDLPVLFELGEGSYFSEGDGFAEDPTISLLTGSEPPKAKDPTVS
Procedure, shortened: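 Cells were transfected with cis-element-driven reporter constructs, dosed for 24 h, then total RNA was reverse-transcribed and reporter cDNA amplified, FAM-labelled and digested with HpaI. Fragments were resolved by capillary electrophoresis; gain or loss was fitted against DMSO.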

[8] = ATG_MRE_CIS: Attagene CIS-FACTORIAL HepG2 Assay for human Metal Responsive Element (MRE) (AID 2282954); conditions: HepG2 MRE cis-reporter transcription, Attagene multiplex; actives raise or lower the signal
Procedure, shortened: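 HepG2 cells transiently transfected with multiple cis-element reporter units measure endogenous MTF1-driven transcription. After 24 h compound exposure, reporter mRNA is quantified by RT-PCR with 6-FAM labelling, HpaI digestion and capillary electrophoresis; bidirectional fits versus DMSO.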

[9] = ATG_PBREM_CIS: Attagene CIS-FACTORIAL HepG2 Assay for human Phenobarbital-responsive Enhancer Module (PBREM) (AID 2282955); conditions: HepG2 PBREM cis-reporter, Attagene multiplexed transcription; actives raise or lower the signal
Procedure, shortened: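 Readout: reporter mRNA, fluorescent RT-PCR fragments separated by capillary electrophoresis. System: HepG2 transiently transfected with cis-regulated reporter units. Exposure: 24 h. Analysis: bidirectional, DMSO baseline.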

Compound	AC50 [1]	outcome [2]	outcome [3]	outcome [4]	AC50 [5]	AC50 [6]	outcome [7]	outcome [8]	outcome [1]	outcome [5]	outcome [6]	outcome [9]	AC50 [8]	AC50 [7]	AC50 [2]	AC50 [3]
CC1CCC(C(C)CS)CC1S (stereo not given)	55 µM (active)	inactive	inactive	inactive	53.7 µM (active)	46.8 µM (active)	inactive	inactive								
CO[Si](C)(OC)c1ccccc1		inactive	inactive	inactive			inactive	inactive	inactive	inactive	inactive	inactive				
S=C(S)NCCNC(=S)S		inactive	inactive	inactive			inactive	inactive	inactive	inactive	inactive					
COc1ccc(O)cc1		inactive	inactive	inactive			inactive	inactive	inactive	inactive	inactive					
COCCOCCOCCOCCOCCO		inactive	inactive	inactive			inactive	inactive	inactive	inactive	inactive	inactive				
OC[C@H]1O[C@H](O[C@]2(CCl)O[C@H](CCl)[C@@H](O)[C@@H]2O)[C@H](O)[C@@H](O)[C@H]1Cl		inactive	inactive	inactive			inactive	inactive	inactive	inactive	inactive					
O=[N+]([O-])c1cc(C(F)(F)F)ccc1Cl		inactive	inactive	inactive			inactive	inactive	inactive	inactive	inactive					
CCC(C)(O)CCC=C(C)C (stereo not given)		inactive	inactive	inactive			inactive		inactive	inactive	inactive					
COC(=O)Cc1cccc2ccccc12		inactive	inactive	inactive			inactive	inactive	inactive	inactive	inactive					
C=CC(=O)OCCOCCOCC		inactive	inactive	inactive			inactive	inactive	inactive	inactive	inactive					
Cc1ccc(C(=O)c2cc(O)c(O)c([N+](=O)[O-])c2)cc1		inactive	inactive	inactive	27.4 µM (active)		inactive		inactive		inactive	inactive	130 µM (active)			
CCCC1CCC(=O)O1 (stereo not given)		inactive	inactive	inactive			inactive	inactive	inactive	inactive	inactive	inactive				
OCCOCCOCCOCCO		inactive	inactive	inactive				inactive	inactive	inactive	inactive			57.2 µM (active)		
Nc1cc(Cl)c(O)c(Cl)c1			inactive	inactive					inactive	inactive	inactive		79 µM (active)	142 µM (active)	100 µM (active)	
CC(O)C(C)O (stereo not given)		inactive	inactive	inactive			inactive	inactive	inactive	inactive	inactive	inactive				
CCCCC[Si](OCC)(OCC)OCC		inactive	inactive	inactive			inactive		inactive	inactive	inactive					
CCOC(=S)SSC(=S)OCC		inactive	inactive	inactive				inactive	inactive	inactive	inactive	inactive		157 µM (active)		
COCCCOc1ccnc(CS(=O)c2nc3ccccc3[nH]2)c1C (stereo not given)		inactive	inactive	inactive					inactive	inactive	inactive		106 µM (active)	152 µM (active)		
CCCCCCC#CC(=O)OC		inactive	inactive	inactive			inactive	inactive	inactive	inactive	inactive					
C=CC(=O)OCC(O)COc1ccccc1 (stereo not given)	67.3 µM (active)		inactive	inactive						inactive	inactive			134 µM (active)	27.4 µM (active)	
Clc1ccc2c(c1)C(N1CCNCC1)=Nc1ccccc1O2		inactive		inactive					inactive	inactive	inactive		34.2 µM (active)	52.1 µM (active)		52.4 µM (active)
CCCCCCCCCCCCCOS(=O)(=O)O		inactive	inactive	inactive			inactive	inactive	inactive	inactive	inactive					
CCCCCCCCC=O		inactive	inactive	inactive			inactive	inactive	inactive	inactive	inactive	inactive				
Nc1cccc(S(=O)(=O)c2cccc(N)c2)c1		inactive	inactive	inactive			inactive	inactive	inactive	inactive	inactive	inactive				
C=COCCOCCOCCOC=C		inactive	inactive	inactive			inactive	inactive	inactive	inactive	inactive	inactive				
COC(=O)OC		inactive	inactive	inactive			inactive	inactive	inactive	inactive	inactive	inactive				
COc1ccnc(CS(=O)c2nc3cc(OC(F)F)ccc3[nH]2)c1OC (stereo not given)		inactive	inactive	inactive			inactive	inactive	inactive	inactive	inactive	inactive				

Compound	AC50 [1]	outcome [2]	outcome [3]	outcome [4]	AC50 [5]	AC50 [6]	outcome [7]	outcome [8]	outcome [1]	outcome [5]	outcome [6]	outcome [9]	AC50 [8]	AC50 [7]	AC50 [2]	AC50 [3]
C=C[C@@H](C)CCC=C(C)C		inactive	inactive	inactive			inactive	inactive	inactive	inactive	inactive					
COc1ccc(Cl)cc1C		inactive	inactive	inactive			inactive	inactive	inactive	inactive	inactive					
O=[N+]([O-])c1ccc(Nc2ccc(Nc3ccccc3)c(S(=O)(=O)O)c2)c([N+](=O)[O-])c1		inactive	inactive	inactive					inactive	inactive	inactive	inactive	100 µM (active)	178 µM (active)		
O=C(O)c1cccc(C(F)(F)F)c1		inactive	inactive	inactive			inactive	inactive	inactive	inactive	inactive	inactive				
C=CCOc1nc(OCC=C)nc(OCC=C)n1		inactive	inactive	inactive			inactive	inactive	inactive	inactive	inactive					
COc1nc(C)nc(N)n1		inactive	inactive	inactive			inactive	inactive	inactive		inactive					
CC(=O)[O][Al][O]C(C)=O		inactive	inactive	inactive				inactive	inactive	inactive	inactive					
CCCCCCCCCCCCN		inactive	inactive	inactive				inactive	inactive	inactive	inactive	inactive				
O=C1CCCCCCCCCCOCCCCO1		inactive	inactive	inactive	179 µM (active)				inactive		inactive	inactive	180 µM (active)			
CC1(C)[C@H](C(=O)OCc2cccc(Oc3ccccc3)c2)[C@@H]1C=C(Cl)Cl		inactive	inactive	inactive			inactive	inactive	inactive	inactive	inactive	inactive				
Nc1cc([N+](=O)[O-])ccc1O		inactive	inactive	inactive			inactive	inactive	inactive	inactive	inactive	inactive				
O=C(OCc1ccccc1)C(=O)OCc1ccccc1		inactive	inactive	inactive				inactive	inactive	inactive	inactive	inactive				
Cc1cc(C2(c3cc(C)c(O)cc3C)OS(=O)(=O)c3ccccc32)c(C)cc1O		inactive	inactive	inactive				inactive	inactive	inactive	inactive	inactive				
CC(=O)Nc1ccc(CC(=O)O)cc1		inactive	inactive	inactive			inactive		inactive	inactive	inactive	inactive				
Cc1cccc(C)c1[N+](=O)[O-]		inactive	inactive	inactive				inactive	inactive	inactive	inactive					
CCCCCCCCCCCCCCCC(=O)O		inactive	inactive	inactive			inactive		inactive	inactive	inactive	inactive				
CC1(C)[C@@H]2CC[C@@]1(C)[C@H](O)C2		inactive	inactive	inactive	100 µM (active)		inactive		inactive		inactive	inactive				
O=C1OC2(c3cc(Br)c(O)c(Br)c3Oc3c2cc(Br)c(O)c3Br)c2c(Cl)c(Cl)c(Cl)c(Cl)c21		inactive	inactive	inactive			inactive		inactive	inactive	inactive	inactive	19.1 µM (active)			
CC(C)=CCC[C@](C)(O)[C@@H]1CC=C(C)CC1		inactive	inactive	inactive				inactive	inactive	inactive	inactive					
CCCCCCCCCCC(CO)CCCCCCCC (stereo not given)		inactive	inactive	inactive			inactive		inactive	inactive	inactive	inactive				
COc1cc(C)cc(O)c1		inactive	inactive	inactive			inactive		inactive	inactive	inactive	inactive				
Cc1ccc(C(C)C)cc1O		inactive	inactive	inactive			inactive	inactive	inactive		inactive					
CC(=O)O[C@H](CC(=O)[O-])C[N+](C)(C)C		inactive	inactive	inactive			inactive	inactive	inactive		inactive					
CCO[Si](CCCS)(OCC)OCC		inactive	inactive	inactive			inactive	inactive	inactive		inactive					
Cc1ccc2ccccc2n1		inactive	inactive	inactive				inactive	inactive	inactive	inactive	inactive				
NC(=O)NC1NC(=O)NC1=O (stereo not given)		inactive	inactive	inactive				inactive	inactive	inactive	inactive	inactive				
